Test results reported in PMC7862700, “An all-to-all approach to the identification of sequence-specific readers for epigenetic DNA modifications on cytosine”.

Tests used:
Experiment in all cases: DAPPL (digital affinity profiling via proximity ligation, sequencing); 10 mM Tris-HCl pH 7.5, 50 mM NaCl, 1 mM DTT, 4% glycerol, room temperature, 30 min; GST-TFs on glutathione beads, 16-mer random dsDNA library, 0.1% formaldehyde crosslink after washing; high values mean tight binding
FLI1 = biological target: T1, FLI1 (Homo sapiens, UniProt Q01543 1-452); details: protein: recombinant; tags: N-terminal GST; dsDNA, one strand shown
T1 sequence: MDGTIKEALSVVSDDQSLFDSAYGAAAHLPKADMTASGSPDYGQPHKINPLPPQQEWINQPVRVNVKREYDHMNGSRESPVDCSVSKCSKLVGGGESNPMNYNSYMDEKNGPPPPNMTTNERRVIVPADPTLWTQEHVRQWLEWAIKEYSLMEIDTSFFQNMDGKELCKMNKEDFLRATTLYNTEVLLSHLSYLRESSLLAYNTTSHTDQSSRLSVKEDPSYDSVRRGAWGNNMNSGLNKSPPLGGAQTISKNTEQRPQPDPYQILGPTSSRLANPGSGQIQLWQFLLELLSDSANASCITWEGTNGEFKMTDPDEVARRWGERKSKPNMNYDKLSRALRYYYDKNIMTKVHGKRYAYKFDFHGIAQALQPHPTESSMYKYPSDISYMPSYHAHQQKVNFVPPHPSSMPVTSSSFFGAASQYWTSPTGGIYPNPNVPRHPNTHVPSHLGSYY
Outline: (§1)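 Pools were built from human transcription factors expressed in yeast as GST fusions, captured on glutathione beads and DNA-barcoded, along with a tag-only sample. Incubation with 200 nmole of a 16-mer random double-stranded DNA library lasted 30 min at room temperature in Tris/NaCl/DTT/glycerol buffer, and was followed by washing, 0.1% formaldehyde crosslinking, proximity ligation, PCR amplification and Illumina NextSeq500 sequencing. Binding signal is the quotient of each hexamer's read frequency for a factor and its frequency for the tag-only sample.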

ELK1 = biological target: T2, ELK1 (Homo sapiens, UniProt P19419 1-428); details: protein: recombinant; tags: N-terminal GST; dsDNA, one strand shown
T2 sequence: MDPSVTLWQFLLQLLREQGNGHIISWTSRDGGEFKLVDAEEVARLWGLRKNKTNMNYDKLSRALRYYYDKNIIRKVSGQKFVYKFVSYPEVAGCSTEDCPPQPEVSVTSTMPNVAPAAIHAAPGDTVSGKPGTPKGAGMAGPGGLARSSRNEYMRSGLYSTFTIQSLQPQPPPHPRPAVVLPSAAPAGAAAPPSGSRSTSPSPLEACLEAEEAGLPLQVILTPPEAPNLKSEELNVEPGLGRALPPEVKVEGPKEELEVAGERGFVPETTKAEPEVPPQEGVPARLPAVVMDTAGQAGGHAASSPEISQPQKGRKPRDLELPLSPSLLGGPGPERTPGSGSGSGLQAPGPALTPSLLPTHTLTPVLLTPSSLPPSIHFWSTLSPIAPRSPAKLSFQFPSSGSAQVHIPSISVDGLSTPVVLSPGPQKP
Outline: as §1

GABPA = biological target: T3, GABPA (Homo sapiens, UniProt Q06546 1-454); details: protein: recombinant; tags: N-terminal GST; dsDNA, one strand shown
T3 sequence: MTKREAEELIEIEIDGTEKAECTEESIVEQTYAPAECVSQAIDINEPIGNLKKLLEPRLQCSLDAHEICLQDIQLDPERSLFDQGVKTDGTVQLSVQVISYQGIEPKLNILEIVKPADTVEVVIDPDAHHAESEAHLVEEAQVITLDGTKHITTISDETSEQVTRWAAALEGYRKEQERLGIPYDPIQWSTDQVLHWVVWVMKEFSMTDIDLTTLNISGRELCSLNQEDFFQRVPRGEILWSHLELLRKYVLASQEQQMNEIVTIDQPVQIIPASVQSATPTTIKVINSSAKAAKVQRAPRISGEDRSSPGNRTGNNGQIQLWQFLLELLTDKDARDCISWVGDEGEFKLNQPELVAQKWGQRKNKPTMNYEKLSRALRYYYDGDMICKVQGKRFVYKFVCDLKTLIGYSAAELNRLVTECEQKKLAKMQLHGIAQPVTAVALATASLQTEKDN
Outline: as §1

ERG = biological target: T4, ERG (Homo sapiens, UniProt P11308 1-479); details: protein: recombinant; tags: N-terminal GST; dsDNA, one strand shown
T4 sequence: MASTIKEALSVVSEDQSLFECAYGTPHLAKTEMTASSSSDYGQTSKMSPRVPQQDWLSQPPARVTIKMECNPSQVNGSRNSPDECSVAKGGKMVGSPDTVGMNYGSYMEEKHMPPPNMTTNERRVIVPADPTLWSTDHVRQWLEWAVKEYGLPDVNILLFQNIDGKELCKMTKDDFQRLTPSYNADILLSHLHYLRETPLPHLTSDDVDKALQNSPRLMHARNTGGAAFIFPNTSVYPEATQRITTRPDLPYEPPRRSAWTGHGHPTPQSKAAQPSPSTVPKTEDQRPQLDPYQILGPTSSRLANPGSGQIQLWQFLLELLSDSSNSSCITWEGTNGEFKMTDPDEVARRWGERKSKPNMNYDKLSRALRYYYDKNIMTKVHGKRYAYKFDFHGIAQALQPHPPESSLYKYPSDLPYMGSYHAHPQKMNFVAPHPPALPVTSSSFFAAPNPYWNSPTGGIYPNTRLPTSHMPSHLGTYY
Outline: as §1

ELF1 = ELF1 (Homo sapiens, UniProt P32519 1-619); details: protein: recombinant; tags: N-terminal GST; dsDNA, one strand shown
Outline: as §1

EHF = biological target: T5, EHF (Homo sapiens, UniProt Q9NZC4 1-300); details: protein: recombinant; tags: N-terminal GST; dsDNA, one strand shown
T5 sequence: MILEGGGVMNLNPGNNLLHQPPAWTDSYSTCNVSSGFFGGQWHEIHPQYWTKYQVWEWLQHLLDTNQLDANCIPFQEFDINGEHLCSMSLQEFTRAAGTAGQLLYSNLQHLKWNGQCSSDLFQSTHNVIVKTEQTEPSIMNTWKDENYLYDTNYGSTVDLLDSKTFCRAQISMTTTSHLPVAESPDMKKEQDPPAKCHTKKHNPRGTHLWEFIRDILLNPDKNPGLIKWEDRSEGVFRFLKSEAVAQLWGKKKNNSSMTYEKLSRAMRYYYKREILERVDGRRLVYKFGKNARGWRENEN
Outline: as §1

SPI1 = SPI1 (Homo sapiens, UniProt P17947 1-270); details: protein: recombinant; tags: N-terminal GST; dsDNA, one strand shown
Outline: as §1

SPIB = SPIB (Homo sapiens, UniProt Q01892 1-262); details: protein: recombinant; tags: N-terminal GST; dsDNA, one strand shown
Outline: as §1

ELK3 = biological target: T6, ELK3 (Homo sapiens, UniProt P41970 1-407); details: protein: recombinant; tags: N-terminal GST; dsDNA, one strand shown
T6 sequence: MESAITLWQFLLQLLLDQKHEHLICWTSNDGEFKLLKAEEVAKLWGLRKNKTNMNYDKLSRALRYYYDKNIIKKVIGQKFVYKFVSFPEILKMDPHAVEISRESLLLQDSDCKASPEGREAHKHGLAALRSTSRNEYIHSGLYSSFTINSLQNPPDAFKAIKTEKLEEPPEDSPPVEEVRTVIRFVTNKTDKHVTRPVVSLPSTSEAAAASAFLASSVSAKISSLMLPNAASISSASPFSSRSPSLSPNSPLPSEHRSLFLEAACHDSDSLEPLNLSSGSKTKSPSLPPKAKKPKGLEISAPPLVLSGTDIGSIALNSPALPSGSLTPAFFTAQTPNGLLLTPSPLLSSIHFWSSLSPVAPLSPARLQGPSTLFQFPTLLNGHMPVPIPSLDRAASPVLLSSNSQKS
Outline: as §1

FEV = biological target: T7, FEV (Homo sapiens, UniProt Q99581 1-238); details: protein: recombinant; tags: N-terminal GST; dsDNA, one strand shown
T7 sequence: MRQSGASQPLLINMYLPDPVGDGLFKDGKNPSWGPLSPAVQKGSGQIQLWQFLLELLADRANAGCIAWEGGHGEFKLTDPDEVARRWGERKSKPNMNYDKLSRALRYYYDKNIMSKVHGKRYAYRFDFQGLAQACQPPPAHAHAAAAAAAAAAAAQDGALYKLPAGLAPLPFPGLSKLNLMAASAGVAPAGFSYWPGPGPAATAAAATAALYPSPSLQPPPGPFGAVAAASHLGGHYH
Outline: as §1

ETV5 = ETV5 (Homo sapiens, UniProt P41161 1-510); details: protein: recombinant; tags: N-terminal GST; dsDNA, one strand shown
Outline: as §1

HSF1 = HSF1 (Homo sapiens, UniProt Q00613 1-529); details: protein: recombinant; tags: N-terminal GST; chain copies: 3; dsDNA, one strand shown
Outline: as §1

SPIC = biological target: T8, SPIC (Homo sapiens, UniProt Q8N5J4 1-248); details: protein: recombinant; tags: N-terminal GST; dsDNA, one strand shown
T8 sequence: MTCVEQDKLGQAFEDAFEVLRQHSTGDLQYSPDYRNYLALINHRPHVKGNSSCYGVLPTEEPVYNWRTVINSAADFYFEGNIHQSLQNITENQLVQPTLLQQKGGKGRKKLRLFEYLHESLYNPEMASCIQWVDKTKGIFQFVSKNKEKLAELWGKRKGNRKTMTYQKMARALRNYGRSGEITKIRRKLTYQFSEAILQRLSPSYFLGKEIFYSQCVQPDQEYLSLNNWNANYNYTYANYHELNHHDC
Outline: as §1

ELF4 = ELF4 (Homo sapiens, UniProt Q99607 1-663); details: protein: recombinant; tags: N-terminal GST; dsDNA, one strand shown
Outline: as §1

ELK4 = biological target: T9, ELK4 (Homo sapiens, UniProt P28324-2 1-405); details: protein: recombinant; tags: N-terminal GST; dsDNA, one strand shown
T9 sequence: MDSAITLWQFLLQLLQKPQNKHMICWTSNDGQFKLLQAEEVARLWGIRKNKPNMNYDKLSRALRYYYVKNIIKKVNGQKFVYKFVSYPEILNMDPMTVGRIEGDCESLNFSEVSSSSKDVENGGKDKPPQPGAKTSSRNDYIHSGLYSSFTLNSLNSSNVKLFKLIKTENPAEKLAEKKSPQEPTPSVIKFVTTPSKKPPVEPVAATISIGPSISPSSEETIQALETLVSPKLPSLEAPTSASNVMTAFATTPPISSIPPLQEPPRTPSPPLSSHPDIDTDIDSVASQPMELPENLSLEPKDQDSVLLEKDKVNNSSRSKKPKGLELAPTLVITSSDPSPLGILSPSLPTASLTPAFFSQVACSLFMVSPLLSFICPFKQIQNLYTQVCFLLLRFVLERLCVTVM
Outline: as §1

ETV2 = biological target: T10, ETV2 (Homo sapiens, UniProt O00321 1-342); details: protein: recombinant; tags: N-terminal GST; dsDNA, one strand shown
T10 sequence: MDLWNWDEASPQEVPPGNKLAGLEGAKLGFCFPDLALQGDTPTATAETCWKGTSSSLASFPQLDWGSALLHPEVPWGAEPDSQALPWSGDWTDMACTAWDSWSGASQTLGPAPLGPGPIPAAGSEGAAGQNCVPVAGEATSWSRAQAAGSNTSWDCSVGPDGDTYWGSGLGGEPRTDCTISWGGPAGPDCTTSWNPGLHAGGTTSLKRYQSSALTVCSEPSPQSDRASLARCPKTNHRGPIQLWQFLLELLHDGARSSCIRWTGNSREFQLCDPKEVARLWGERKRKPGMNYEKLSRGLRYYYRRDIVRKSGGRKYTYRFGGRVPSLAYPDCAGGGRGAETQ
Outline: as §1

ELF3 = biological target: T11, ELF3 (Homo sapiens, UniProt P78545 1-371); details: protein: recombinant; tags: N-terminal GST; dsDNA, one strand shown
T11 sequence: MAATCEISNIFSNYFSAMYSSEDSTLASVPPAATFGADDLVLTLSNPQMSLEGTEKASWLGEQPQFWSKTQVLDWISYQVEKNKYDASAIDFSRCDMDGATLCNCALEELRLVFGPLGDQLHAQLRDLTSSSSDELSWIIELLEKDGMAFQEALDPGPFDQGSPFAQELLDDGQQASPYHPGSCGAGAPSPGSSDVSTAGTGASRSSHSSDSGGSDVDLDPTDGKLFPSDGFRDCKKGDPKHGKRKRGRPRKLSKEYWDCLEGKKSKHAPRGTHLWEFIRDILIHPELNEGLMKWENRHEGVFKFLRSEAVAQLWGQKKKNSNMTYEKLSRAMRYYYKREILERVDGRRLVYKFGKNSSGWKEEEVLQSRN
Outline: as §1

CRX = CRX (Homo sapiens, UniProt O43186 1-299); details: protein: recombinant; tags: N-terminal GST; dsDNA, one strand shown
Outline: as §1

ETV1 = ETV1 (Homo sapiens, UniProt P50549 1-477); details: protein: recombinant; tags: N-terminal GST; dsDNA, one strand shown
Outline: as §1

Sequence of ELF1 (P32519 whole entry): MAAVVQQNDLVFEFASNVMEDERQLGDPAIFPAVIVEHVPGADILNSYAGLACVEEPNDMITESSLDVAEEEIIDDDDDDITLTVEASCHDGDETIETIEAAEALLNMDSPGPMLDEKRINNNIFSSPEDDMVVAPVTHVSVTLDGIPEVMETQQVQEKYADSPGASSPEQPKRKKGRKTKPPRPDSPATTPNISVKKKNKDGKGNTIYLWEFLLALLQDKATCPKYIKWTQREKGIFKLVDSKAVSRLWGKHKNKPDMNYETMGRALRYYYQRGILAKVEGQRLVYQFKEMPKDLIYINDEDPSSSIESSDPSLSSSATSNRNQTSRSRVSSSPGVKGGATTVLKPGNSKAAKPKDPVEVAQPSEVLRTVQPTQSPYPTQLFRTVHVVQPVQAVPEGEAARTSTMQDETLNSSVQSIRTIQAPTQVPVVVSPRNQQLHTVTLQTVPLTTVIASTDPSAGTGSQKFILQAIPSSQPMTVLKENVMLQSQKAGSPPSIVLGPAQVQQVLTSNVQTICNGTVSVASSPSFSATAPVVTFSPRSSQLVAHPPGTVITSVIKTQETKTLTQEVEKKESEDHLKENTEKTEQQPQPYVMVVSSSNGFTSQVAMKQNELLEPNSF
Sequence of CRX (O43186 whole entry): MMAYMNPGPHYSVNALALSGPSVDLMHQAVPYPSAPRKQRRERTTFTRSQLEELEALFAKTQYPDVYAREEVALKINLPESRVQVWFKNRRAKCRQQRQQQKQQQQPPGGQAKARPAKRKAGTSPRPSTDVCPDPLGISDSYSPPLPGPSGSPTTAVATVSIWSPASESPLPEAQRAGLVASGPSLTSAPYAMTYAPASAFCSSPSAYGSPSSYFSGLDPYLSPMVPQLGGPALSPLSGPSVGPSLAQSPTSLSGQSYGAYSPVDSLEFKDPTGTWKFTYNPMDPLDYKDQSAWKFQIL
Sequence of SPIB (Q01892 whole entry): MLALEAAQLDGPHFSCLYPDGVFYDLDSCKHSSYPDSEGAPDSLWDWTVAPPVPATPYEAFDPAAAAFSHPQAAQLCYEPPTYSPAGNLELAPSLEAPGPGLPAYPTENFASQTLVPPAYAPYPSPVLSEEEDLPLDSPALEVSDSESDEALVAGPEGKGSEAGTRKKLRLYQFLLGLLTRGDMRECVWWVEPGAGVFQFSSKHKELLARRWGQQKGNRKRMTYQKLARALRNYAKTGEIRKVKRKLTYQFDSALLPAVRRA
Sequence of ELF4 (Q99607 whole entry): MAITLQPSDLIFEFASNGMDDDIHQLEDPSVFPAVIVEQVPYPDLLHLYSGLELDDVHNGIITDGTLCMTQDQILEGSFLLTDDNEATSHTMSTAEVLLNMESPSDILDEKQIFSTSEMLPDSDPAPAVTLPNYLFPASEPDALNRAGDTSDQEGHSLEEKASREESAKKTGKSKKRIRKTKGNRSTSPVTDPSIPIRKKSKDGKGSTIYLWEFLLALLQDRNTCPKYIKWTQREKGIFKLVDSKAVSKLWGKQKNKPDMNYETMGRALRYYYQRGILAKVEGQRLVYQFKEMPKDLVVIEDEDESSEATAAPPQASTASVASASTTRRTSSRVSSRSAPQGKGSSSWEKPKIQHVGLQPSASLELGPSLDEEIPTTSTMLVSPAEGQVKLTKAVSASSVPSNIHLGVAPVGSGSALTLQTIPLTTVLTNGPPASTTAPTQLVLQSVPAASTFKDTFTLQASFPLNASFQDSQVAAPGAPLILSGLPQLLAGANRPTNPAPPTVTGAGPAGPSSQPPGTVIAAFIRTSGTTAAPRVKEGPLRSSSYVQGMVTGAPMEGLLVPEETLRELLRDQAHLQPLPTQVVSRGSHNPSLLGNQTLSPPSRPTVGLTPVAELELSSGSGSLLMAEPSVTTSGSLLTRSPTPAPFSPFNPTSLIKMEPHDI
Sequence of HSF1 (Q00613 whole entry): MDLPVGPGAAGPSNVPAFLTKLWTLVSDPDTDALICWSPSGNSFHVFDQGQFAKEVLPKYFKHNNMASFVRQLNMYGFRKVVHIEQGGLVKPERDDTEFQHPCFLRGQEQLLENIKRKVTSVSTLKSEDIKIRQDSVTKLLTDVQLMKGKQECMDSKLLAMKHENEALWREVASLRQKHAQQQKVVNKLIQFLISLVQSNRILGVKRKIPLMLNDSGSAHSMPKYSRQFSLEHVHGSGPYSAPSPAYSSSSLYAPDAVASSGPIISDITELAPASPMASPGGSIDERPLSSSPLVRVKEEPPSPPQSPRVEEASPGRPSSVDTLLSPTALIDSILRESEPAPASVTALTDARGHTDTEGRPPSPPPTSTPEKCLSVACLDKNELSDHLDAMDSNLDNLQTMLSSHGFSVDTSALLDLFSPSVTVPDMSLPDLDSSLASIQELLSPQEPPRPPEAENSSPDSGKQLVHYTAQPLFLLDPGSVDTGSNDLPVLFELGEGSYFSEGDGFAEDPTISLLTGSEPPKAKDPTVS
Sequence of ETV5 (P41161 whole entry): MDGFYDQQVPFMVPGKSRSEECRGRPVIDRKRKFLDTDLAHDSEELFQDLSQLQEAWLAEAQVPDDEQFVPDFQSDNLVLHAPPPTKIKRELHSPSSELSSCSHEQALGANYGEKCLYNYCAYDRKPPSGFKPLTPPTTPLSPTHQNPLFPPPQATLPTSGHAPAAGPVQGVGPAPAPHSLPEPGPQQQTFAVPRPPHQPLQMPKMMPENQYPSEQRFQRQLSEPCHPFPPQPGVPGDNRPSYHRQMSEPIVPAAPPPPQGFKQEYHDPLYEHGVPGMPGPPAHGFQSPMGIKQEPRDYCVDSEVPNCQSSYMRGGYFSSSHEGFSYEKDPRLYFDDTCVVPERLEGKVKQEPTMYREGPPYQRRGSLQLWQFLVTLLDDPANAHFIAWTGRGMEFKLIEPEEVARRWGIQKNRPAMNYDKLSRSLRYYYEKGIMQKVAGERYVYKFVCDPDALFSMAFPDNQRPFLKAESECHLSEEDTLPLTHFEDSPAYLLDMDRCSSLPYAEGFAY
Sequence of ETV1 (P50549 whole entry): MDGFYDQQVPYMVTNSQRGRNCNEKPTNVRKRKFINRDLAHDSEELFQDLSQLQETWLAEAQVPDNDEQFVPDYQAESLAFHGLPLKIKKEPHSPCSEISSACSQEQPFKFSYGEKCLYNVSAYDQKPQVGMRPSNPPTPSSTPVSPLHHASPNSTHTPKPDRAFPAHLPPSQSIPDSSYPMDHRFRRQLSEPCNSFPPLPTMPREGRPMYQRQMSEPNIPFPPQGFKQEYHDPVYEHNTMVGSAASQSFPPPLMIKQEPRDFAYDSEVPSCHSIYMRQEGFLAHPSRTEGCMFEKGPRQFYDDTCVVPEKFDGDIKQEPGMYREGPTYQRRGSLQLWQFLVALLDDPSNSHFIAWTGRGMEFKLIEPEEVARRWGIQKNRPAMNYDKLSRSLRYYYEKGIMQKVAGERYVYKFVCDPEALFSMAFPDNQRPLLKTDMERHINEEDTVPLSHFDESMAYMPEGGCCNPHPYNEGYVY

In the case of ATATAC, the binding signal (FLI1) is reported as 1.13 fold enrichment (6-mer frequency, TF over GST control), the binding signal (ELK1) is reported as 1.24 fold enrichment (6-mer frequency, TF over GST control) and the binding signal (GABPA) is reported as 1.2 fold enrichment (6-mer frequency, TF over GST control). The binding signal (ERG) was 1.18 fold enrichment (6-mer frequency, TF over GST control), the binding signal (ELF1) was 1.14 fold enrichment (6-mer frequency, TF over GST control) and the binding signal (EHF) was 1.22 fold enrichment (6-mer frequency, TF over GST control). The binding signal (SPI1) was 1.19 fold enrichment (6-mer frequency, TF over GST control), the binding signal (SPIB) was 1.21 fold enrichment (6-mer frequency, TF over GST control) and the binding signal (ELK3) was 1.27 fold enrichment (6-mer frequency, TF over GST control). The binding signal (FEV) was 1.11 fold enrichment (6-mer frequency, TF over GST control), the binding signal (ETV5) was 1.16 fold enrichment (6-mer frequency, TF over GST control) and the binding signal (HSF1) was 1.12 fold enrichment (6-mer frequency, TF over GST control). For the same sequence, the binding signal (SPIC) was 1.17 fold enrichment (6-mer frequency, TF over GST control), the binding signal (ELF4) was 1.13 fold enrichment (6-mer frequency, TF over GST control) and the binding signal (ELK4) was 1.2 fold enrichment (6-mer frequency, TF over GST control). For the same sequence, the binding signal (ETV2) was 1.12 fold enrichment (6-mer frequency, TF over GST control), the binding signal (ELF3) was 1.22 fold enrichment (6-mer frequency, TF over GST control) and the binding signal (CRX) was 1.08 fold enrichment (6-mer frequency, TF over GST control). For the same sequence, the binding signal (ETV1) was 1.21 fold enrichment (6-mer frequency, TF over GST control).
